# Source: PubChem BioAssay (NCATS)
# Inconclusive results are not listed. Calls of active or inactive are those of the source. Calls follow the shape of the full dose curve. Residues, ends and D or L forms follow the SMILES beside them.
# Target: Peroxisome proliferator-activated receptor delta (Homo sapiens) (UniProt Q03181)
# Experiment: qHTS assay for small molecule agonists of peroxisome proliferator-activated receptor delta signaling (AID 588534)
# Conditions: HEK293T PPARdelta-UAS-bla, beta-lactamase ratio, 18 h; series mostly up to 76.7 µM
# Outline: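 EC50 and efficacy values derive from Hill fits of a concentration series in a beta-lactamase reporter cell assay. Exposure is 18 hrs at 37 C, with CCF4 fluorescence as the readout.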
# Peroxisome proliferator-activated receptor delta (Homo sapiens), sequence (Q03181 whole entry, looked up): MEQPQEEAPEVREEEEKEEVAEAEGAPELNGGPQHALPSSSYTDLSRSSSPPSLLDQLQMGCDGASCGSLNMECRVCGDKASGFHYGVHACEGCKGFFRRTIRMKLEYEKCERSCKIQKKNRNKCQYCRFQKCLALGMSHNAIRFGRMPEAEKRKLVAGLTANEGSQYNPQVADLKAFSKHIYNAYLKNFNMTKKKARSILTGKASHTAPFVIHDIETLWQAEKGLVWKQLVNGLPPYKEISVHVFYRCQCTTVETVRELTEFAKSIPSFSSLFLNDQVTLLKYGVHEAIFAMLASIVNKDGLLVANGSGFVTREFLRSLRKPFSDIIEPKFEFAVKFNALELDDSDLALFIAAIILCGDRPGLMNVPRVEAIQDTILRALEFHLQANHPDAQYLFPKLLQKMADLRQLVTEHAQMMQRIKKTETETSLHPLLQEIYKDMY
row,SMILES,outcome
1,CCCCOC(=O)c1ccc(N)cc1,inactive
2,O=C(O)CCCCC(=O)O,inactive
3,NC(=O)c1ccccc1O,inactive
4,CCCC(O)C(CC)CO (centres undefined),inactive
5,NCCNCCNCCNCCN,inactive
6,N[C@@H](Cc1cc(I)c(Oc2ccc(O)c(I)c2)c(I)c1)C(=O)O,inactive
7,CC(C)(C)CC(C)(C)c1ccc(O)c(-n2nc3ccccc3n2)c1,inactive
8,O=C(OCc1ccccc1)c1ccccc1,inactive
9,CCCCC(CC)COC(=O)c1ccccc1O (centres undefined),inactive
10,Nc1ccc(C(=O)O)cc1,inactive
11,CCOC(=O)c1ccc(O)cc1,inactive
12,NCCNCCNCCN,inactive
13,CCCCCCCCCCCCCCCCCCO,inactive
14,CCCCCCCCCCCCCCCCO,inactive
15,CN=C(NC#N)NCCSCc1nc[nH]c1C,inactive
16,CC1CC(OC(=O)c2ccccc2O)CC(C)(C)C1 (centres undefined),inactive
17,COc1cc(C=O)ccc1O,inactive

row,SMILES,outcome
1,Oc1ccc(Cl)cc1,inactive
2,Cc1c(C(=O)NCCO)[n+](=O)c2ccccc2n1[O-],inactive
3,Cc1cc(O)cc(C)c1Cl,inactive
4,COc1ccc(C(=O)c2ccccc2)c(O)c1,inactive
5,CC(=O)c1ccc(S(=O)(=O)NC(=O)NC2CCCCC2)cc1,inactive
6,C=CCc1ccc(O)c(OC)c1,inactive
7,COC(=O)[C@H](Cc1ccccc1)NC(=O)[C@@H](N)CC(=O)O (H-Asp-Phe-OMe),inactive
8,CC(C)Cc1ccc(C(C)C(=O)O)cc1 (centres undefined),inactive
9,COc1ccc(O)cc1,inactive
10,CCCCCCCC(=O)OCC(COC(=O)CCCCCCC)OC(=O)CCCCCCC,inactive
11,CC(=O)OCC(COC(C)=O)OC(C)=O,inactive
12,O=C1c2ccccc2C(=O)c2ccccc21,inactive
13,Cc1ccc(C(C)C)c(O)c1,inactive
14,CCc1cc(C(N)=S)ccn1,inactive
15,CCCCCCCCCCCCCCCC(=O)OC(C)C,inactive
16,O=C(c1ccccc1)C(O)c1ccccc1 (centres undefined),inactive
17,Cc1nnc(NS(=O)(=O)c2ccc(N)cc2)s1,inactive
